Rows were chosen to be rich in hits. Some 5.5% of all compounds tested hit in one or more screens of this group.
MBNL1-CUG inh: blocks human MBNL1 binding to CUG repeat RNA. Q9NR56. TR-FRET MBNL1-His/biotin-(CUG)12 binding, 665/545 ratio. Potency, µM (doses to about 57.5 µM), actives largely listed as inhibitors. 0.036% of 280,000 active. AID 2675; active = well fitted inhibition curve with a large enough effect in the signal ratio, with a control signal flat, not every such curve was filed as active; inconclusive = small, poorly fitted or top-dose-only effect, or effect the other way, or a change in a side signal; inactive = no such curve, though single readings can be large or run the other way; the % refers to the signal ratio
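His-tagged MBNL1 binding to biotinylated (CUG)12 RNA was measured by TR-FRET using terbium anti-His antibody (0.055 ng/ul final) and streptavidin-XL665 (5 nM final). Compounds were titrated 92 nM to 58 uM; 60 min at room temperature.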
CBFb-RUNX1 inh: blocks binding between human CBF-beta and RUNX1; Q01196+Q13951; AlphaScreen CBFb-His/RUNX1-biotin binding, biochemical; Potency, µM (series often up to 59.8 µM), most hits filed as inhibitors; 230,000 tested, under 10 active; AID 1477
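Proteins preincubated together for 20 min at RT before compound addition; 15 min later, nickel and streptavidin beads were added and left 90 min prior to AlphaScreen measurement.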
Six1-Eya2 blk: blocks human Six1 binding to Eya2; Q15475+O00167; AlphaScreen GST-Six1/His-Eya2 binding, biochemical; stronger effect = lower value; 0.56% of 360,000 active; activity change, % (no concentration beside the values); in the data active = activity change below about -65%; inconclusive = mostly about -30% to -63%
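Compounds are tested against tagged Six1 and Eya2 proteins bridged by glutathione donor and nickel acceptor beads; after a one-hour incubation at 37 °C without light, AlphaScreen emission is recorded.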
RORgamma inh: blocks mouse ROR gamma transcriptional activity. P51450. Drosophila S2 Gal4-RORgamma UAS-luciferase reporter, 20 h. Potency, µM (doses to about 53.6 µM), actives largely listed as inhibitors. 5.4% of 310,000 active. AID 2551; note: nearly all actives have a fitted effect of over 60% in size
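Drosophila Schneider cells stably carrying a metallothionein-driven Gal4 DBD–ROR gamma fusion and a UAS-Photinus luciferase reporter were exposed to compound for 1 hr, then induced with copper sulfate (700 uM final) for 20 hr at ambient temperature before luminescence reading.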
VP16 counter: inhibits Gal4-VP16 luciferase reporter, ROR gamma counter-screen | Drosophila S2 Gal4-VP16 UAS-luciferase, luminescence, 20 h | Potency, µM (titrated, usually from 53.6 µM), most hits filed as inhibitors | 3.5% of 310,000 active | AID 2546;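 note: Gal4-VP16 expression switched on by copper sulfate through the metallothionein promoter; nearly all actives have a fitted effect of over 50% in size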
CtBP-E1A inh: blocks the CtBP interaction with E1A; AlphaScreen GST-E1A/His-CtBP binding, 1536-well; stronger effect = lower value; activity change, % (no concentration beside the values); 0.49% of 340,000 active; in the data active = activity change below about -65%; inconclusive = mostly about -30% to -63%
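Homogeneous bead-based format: GST-tagged E1A captured on glutathione donor beads, His-tagged CtBP on nickel acceptor beads; compounds precede bead addition by 2 h at 37 °C.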
Numbers stand for hits; n = inactive; u = inconclusive; x = no result given; [ ] = another dose, or the depositor's remark. Unless noted, calls come from the whole dose curve; as a rule, active = well fitted curve in the direction sought with a large enough effect; inconclusive = small, poorly fitted or top-dose-only effect, or another doubt; inactive = no such curve, though single readings can be large; an effect the other way counts as inactive or inconclusive.

SMILES | MBNL1-CUG inh | CBFb-RUNX1 inh | Six1-Eya2 blk | RORgamma inh | VP16 counter | CtBP-E1A inh
O=C(N/N=C/c1ccco1)c1cccc(S(=O)(=O)Nc2ccccc2Cl)c1 | n | n | u | u | n | n
CC(=O)c1cccc(NS(=O)(=O)c2ccc(N/C=C/C(=O)c3ccc(F)cc3)cc2)c1 | n | n | n | u | 4.5µM | n
CN(C)C(=O)c1ccc(-c2nccc(NCc3cccnc3)n2)cc1 | x | x | x | n | n | x
Cc1ccc(Nc2cc(C)c3c(O)cccc3n2)cc1C | n | n | n | u | 10µM | n
Cc1c(NC(=S)N/N=C/c2ccc(Br)cc2)c(=O)n(-c2ccccc2)n1C | n | n | n | u | u | n
O=C(COC(=O)c1ccccn1)NC(=O)c1ccccc1 | x | x | n | x | x | n
Oc1c(CN2CCN(c3ccccc3)CC2)cc(Br)c2cccnc12 | n | n | n | 0.56µM | 0.89µM | n
CSc1cccc(NS(=O)(=O)c2ccc3c(c2)CCN3C(C)=O)c1 | n | x | n | u | 4.5µM | n
CN(C)c1ccc(CC(=O)N2CCCC(c3cc(C(=O)Nc4ccc(F)c(Cl)c4)no3)C2)cc1 (configuration not stated) | x | x | u | x | x | n
CCCCN1C(=O)C(=O)N(CC(=O)Nc2cc(Cl)ccc2OC)C1=O | x | x | n | x | x | n
COc1ccc(/C=N/NC(=O)c2cccnc2)cc1CSc1nc2ccccc2s1 | n | n | n | u | 20µM | n
O=c1c2ccccc2nc2c3ccccc3c(NCc3cccnc3)nn12 | x | n | n | n | n | n
Cc1ccccc1NC1=CC(=O)CC(C)(C)C1 | n | n | n | n | n | n
Cc1ccc(NC(=O)O/N=C/c2c(C)nn(C(C)(C)C)c2C)cc1Cl | n | n | n | 0.28µM | 0.28µM | n
CCCOc1ccc(C(=O)NC(=S)N2CCN(c3ncc4c(=O)c(C(=O)O)cn(CC)c4n3)CC2)cc1 | x | x | n | x | x | n
Cc1c(Cl)cccc1NC(=S)N1CCN(Cc2ccccc2)CC1 | n | n | n | 10µM | u | n
CC(=Nc1ccc(O)cc1)c1sc2ccccc2c1O | u | u | n | n | n[0.365 µM] | n
O=C(CN1CCN(C(=O)C2CCCO2)CC1)Nc1cc(Cl)ccc1Cl (configuration not stated) | n | x | n | n | n | n
O=C(c1ccc(Oc2ccc([N+](=O)[O-])cc2)cc1)N1CCCCCC1 | u | x | n | x | x | n
CC1=CC(C)(C)NC(=S)N1c1cccc2ccccc12 | n | n | n | u | 5µM | n
COc1cccc(C2=Nn3c(nnc3-c3cc(OC)cc(OC)c3)SC2)c1 | x | n | x | n | n | x
Cc1ccc(NC(=S)Nc2cccc(S(=O)(=O)Nc3c(C)n(C)n(-c4ccccc4)c3=O)c2)cc1 | n | n | n | 11µM | n | n
CC(=O)N1c2ccc(S(=O)(=O)N(C)Cc3ccccc3)cc2CC1C (configuration not stated) | n | x | n | n | n | n
Cn1c(/C(C#N)=C(\O)c2cc(Cl)sc2Cl)nc2ccccc21 | n | x | n | 4.5µM | 4.5µM | n
O=C(Nc1ccc(N2CCN(C(=O)c3cccs3)CC2)cc1)c1ccc([N+](=O)[O-])o1 | u | x | x | 13µM | u | x
SMILES | MBNL1-CUG inh | CBFb-RUNX1 inh | Six1-Eya2 blk | RORgamma inh | VP16 counter | CtBP-E1A inh
CCc1csc(CNC(=O)C2CCC(=O)N(Cc3cccc(F)c3)C2)n1 (configuration not stated) | n | x | n | n | n | n
CCOC(CNC(=O)c1[nH]c(C(F)(F)F)nc1-c1ccccc1)OCC | x | x | n | x | x | n
COc1cc(NC(=O)CSc2nnc(-c3cc(C)on3)o2)cc(OC)c1 | n | x | n | n | n | n
CC(C)(C)NC(=O)C(c1cccc2ccccc12)n1c(=O)c(-c2ccco2)nc2ccccc21 (configuration not stated) | x | x | n | x | x | n
CCCCC(=O)NNC(=S)NC(=O)CCC | n | n | n | 10µM | u | n
O=C1CCN(CCc2ccccc2)CCN1C(CSc1ccc(Br)cc1)Cc1ccccc1 (configuration not stated) | x | n | x | u | n | x
Cc1cccc(-n2c(-c3csc(C(C)C)c3)n[nH]c2=S)c1 | n | n | n | 1.6µM | u | n
O=C(COc1ccccc1Br)N1CCN(C(=O)c2cccs2)CC1 | x | x | n | x | x | n
COCCOCCn1c(/C=C/c2ccccc2)nc2ccccc21 | u | n | n | 11µM | u | n
CCOc1ccc(CCN2CN(CC)CNC2=S)cc1OCC | n | n | n | 12.6µM | u | n
N#Cc1c(NC(=O)CSC2=NCCS2)sc2c1CCCC2 | n | n | n | u | n | n
Cc1ccccc1Cn1c(Cc2ccccc2)nc2ccccc21 | n | n | n | 5.6µM | u | n
Cc1ccccc1OCc1n[nH]c(=S)n1-c1ccccc1 | n | n | n | 2.5µM | 8.9µM | n
O=C(Nc1ccccn1)c1onc2c1CCCC2 | n[11.5 µM] | n | n | 6.3µM | 8.9µM | n
COc1ccc(NC(=S)Nc2cc(C)cc(C)n2)cc1OC | n | n | n | n | u | n
CC1CCCC(NC(=S)NC(=O)c2cncc(Br)c2)C1C (configuration not stated) | x | n | n | 2.82µM | 5.62µM | n
N#Cc1c(NC(=O)CSc2ncn[nH]2)sc2c1CCCC2 | n | n | n | 0.32µM | 0.11µM | n
COc1ccc(/C(C)=N/OC/C(O)=C(\C#N)c2nc3ccccc3[nH]2)c(OC)c1 | n | n | n | 20µM | u | n
Cn1cc2cc(NC(N)=S)ccc2n1 | x | n | n | n | n | n
C/C(=N\O)c1ccco1 | x | x | n | x | x | n
CC1(C(=O)Nc2ccc3c(c2)OCCO3)CN(S(C)(=O)=O)CC(=O)N1CC(F)(F)F (configuration not stated) | x | x | n | x | x | n
Fc1ccc(-[n+]2nc(Nc3ccccc3)sc2-c2c3ccccc3cc3ccccc23)cc1 | u | x | u | 10µM | n | u
Cc1cc(-c2ccc(N3CCOCC3)cc2)nc2ccccc12 | n | n | n | n | n | n
Cc1cc(N)c2ccccc2[n+]1CCCCCCCCCCCCCC[n+]1c(C)cc(N)c2ccccc21 | x | n | x | x | x | x
COc1ccc(C)cc1NC(=O)CCNS(=O)(=O)c1ccc2c(c1)CC(C)N2C(C)=O (configuration not stated) | n | x | n | n | n | n
Cc1cc(C)nc(Nc2nc(C(N)CCc3ccccc3)cs2)n1 (configuration not stated) | x | x | n | x | x | n
COC(=O)[C@@]1(Cc2ccc(F)cc2)[C@H]2c3cc(C(=O)N4CCCC4)n(Cc4cccc5ccccc45)c3C[C@H]2CN1C(=O)c1ccccc1 | x | n | x | n | n | x
CSC(SC)=C(C#N)C(=O)c1ccccc1 | u | n | n | n | 11µM | n
O=C(CCl)N1CCN(S(=O)(=O)c2ccc3c(c2)CCC3)CC1 | x | x | n | x | x | n

Assay outcomes deposited in PubChem BioAssay by National Center for Advancing Translational Sciences (NCATS).
